# Reference: the supplement of paper PMC10849652
# Of roughly 7,900 targets only a part is listed; those with a hit were picked by preference. About 0.6% of all pairs of compound and target were hits. Values without a mark were called inactive.
# What was measured:
# Assay in all cases: log2 fold change, soluble protein after heating vs DMSO (PISA); higher = thermal stabilisation; K562 cells, 10 uM, 30 min; active = over 0.2 and 3.5 SD of the protein, either way, in both replicates (recomputed)
# ZW10 = ZW10 (UniProt O43264)
# Chain of ZW10 (O43264 whole entry, looked up): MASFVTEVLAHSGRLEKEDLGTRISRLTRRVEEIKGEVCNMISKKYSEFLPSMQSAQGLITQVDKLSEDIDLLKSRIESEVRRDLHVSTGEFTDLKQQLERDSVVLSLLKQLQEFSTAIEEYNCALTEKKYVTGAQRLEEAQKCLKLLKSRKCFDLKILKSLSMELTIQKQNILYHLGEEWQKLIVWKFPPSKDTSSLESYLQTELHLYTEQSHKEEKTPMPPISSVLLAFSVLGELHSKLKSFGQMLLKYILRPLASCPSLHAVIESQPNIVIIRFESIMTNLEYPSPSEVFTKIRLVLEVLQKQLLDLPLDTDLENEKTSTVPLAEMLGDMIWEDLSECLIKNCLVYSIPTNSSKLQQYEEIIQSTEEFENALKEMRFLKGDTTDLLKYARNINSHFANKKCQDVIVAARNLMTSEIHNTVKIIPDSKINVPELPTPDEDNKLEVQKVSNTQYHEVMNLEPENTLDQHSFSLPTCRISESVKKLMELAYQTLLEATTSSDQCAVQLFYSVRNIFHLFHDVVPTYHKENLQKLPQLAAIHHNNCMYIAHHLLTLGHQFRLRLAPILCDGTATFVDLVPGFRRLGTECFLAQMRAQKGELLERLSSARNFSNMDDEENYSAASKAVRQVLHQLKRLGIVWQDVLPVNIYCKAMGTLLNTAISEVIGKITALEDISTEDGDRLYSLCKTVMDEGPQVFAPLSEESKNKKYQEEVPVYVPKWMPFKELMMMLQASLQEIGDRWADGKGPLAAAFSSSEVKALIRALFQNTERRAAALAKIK
# How it was run: (§1)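 K562 cells at 2×10^6 cells/mL were exposed to 10 μM compound for 30 min, then aliquots were heated for 3 min across 48°C-58°C, pooled, and extracted in PBS containing 0.5% NP-40 at 4°C. The supernatant after 21,000xg for 90 min was taken as soluble protein and measured by TMTpro 16plex LC-MS/MS with channel sums equalised. Thermal stability is reported relative to control samples, with values from duplicates. Fold changes are given on a log2 scale.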
# ZWILCH = ZWILCH (UniProt Q9H900)
# Chain of ZWILCH (Q9H900 whole entry, looked up): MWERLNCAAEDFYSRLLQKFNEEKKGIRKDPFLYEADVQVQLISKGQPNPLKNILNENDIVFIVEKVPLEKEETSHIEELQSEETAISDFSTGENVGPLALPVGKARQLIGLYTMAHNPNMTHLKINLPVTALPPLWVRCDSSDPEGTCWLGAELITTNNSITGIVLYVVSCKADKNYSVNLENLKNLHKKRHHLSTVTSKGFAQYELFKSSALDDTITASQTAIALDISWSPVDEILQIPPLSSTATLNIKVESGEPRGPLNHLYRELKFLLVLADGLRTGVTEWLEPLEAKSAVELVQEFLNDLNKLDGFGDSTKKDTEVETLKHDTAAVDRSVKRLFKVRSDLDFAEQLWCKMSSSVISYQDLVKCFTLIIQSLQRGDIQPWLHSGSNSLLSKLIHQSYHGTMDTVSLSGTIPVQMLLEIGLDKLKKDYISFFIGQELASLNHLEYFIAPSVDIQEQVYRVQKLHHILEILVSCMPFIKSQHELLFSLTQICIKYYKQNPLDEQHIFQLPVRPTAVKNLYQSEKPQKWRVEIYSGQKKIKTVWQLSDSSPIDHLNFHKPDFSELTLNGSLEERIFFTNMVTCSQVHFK
# How it was run: as §1
# ZYG11B = ZYG11B (UniProt Q9C0D3)
# Chain of ZYG11B (Q9C0D3 whole entry, looked up): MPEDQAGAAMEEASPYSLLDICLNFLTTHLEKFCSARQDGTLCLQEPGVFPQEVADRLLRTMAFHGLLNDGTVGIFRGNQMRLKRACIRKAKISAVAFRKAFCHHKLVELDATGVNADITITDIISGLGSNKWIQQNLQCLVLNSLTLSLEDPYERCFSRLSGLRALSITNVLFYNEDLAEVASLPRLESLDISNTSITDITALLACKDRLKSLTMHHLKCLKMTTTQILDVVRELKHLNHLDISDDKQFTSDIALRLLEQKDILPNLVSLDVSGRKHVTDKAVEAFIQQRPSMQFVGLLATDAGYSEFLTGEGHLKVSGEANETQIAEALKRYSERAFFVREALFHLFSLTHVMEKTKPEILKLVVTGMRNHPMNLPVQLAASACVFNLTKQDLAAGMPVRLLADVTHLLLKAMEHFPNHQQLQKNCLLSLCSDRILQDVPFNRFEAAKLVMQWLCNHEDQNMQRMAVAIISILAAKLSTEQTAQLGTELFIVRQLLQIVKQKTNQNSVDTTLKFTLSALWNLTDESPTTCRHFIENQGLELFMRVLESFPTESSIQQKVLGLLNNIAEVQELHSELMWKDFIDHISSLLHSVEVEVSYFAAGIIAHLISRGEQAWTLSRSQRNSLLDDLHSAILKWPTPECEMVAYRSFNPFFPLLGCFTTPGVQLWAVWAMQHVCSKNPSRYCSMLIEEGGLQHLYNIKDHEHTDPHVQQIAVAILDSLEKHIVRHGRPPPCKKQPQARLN
# How it was run: as §1
Structure (SMILES),log2 fold change (ZW10),log2 fold change (ZWILCH),log2 fold change (ZYG11B)
O=C(O)c1ccc2c(c1)nc(Nc1cccc(Cl)c1)c1ccncc12 [silmitasertib],0.083,0.059,0
O=C(CCCCCCNC(=O)c1cnc(N(c2ccccc2)c2ccccc2Cl)nc1)NO [citarinostat],0.033,0.104,-0.043
NC(=O)c1ccc2nc(-c3ccc(Oc4ccc(Cl)cc4)cc3)[nH]c2c1,-0.005,-0.028,0
CS(=O)(=O)CCNCc1ccc(-c2ccc3ncnc(Nc4ccc(OCc5cccc(F)c5)c(Cl)c4)c3c2)o1 [lapatinib],-0.01,0.018,-0.05
Cc1cc(SCc2sc(-c3ccc(C(F)(F)F)cc3)nc2C)ccc1OCC(=O)O,0.088,0.027,-0.133
NCC(=O)Nc1ccc(-n2nc(C(F)(F)F)cc2-c2ccc3c(ccc4ccccc43)c2)cc1,-0.007,-0.068,-0.045
CC[C@H](C)n1cc(C)c2c(C(=O)NCc3c(C)cc(C)[nH]c3=O)cc(-c3ccc(N4CCNCC4)nc3)cc21,0.077,0.048,0.101
Cn1cncc1[C@@](N)(c1ccc(Cl)cc1)c1ccc2c(c1)c(-c1cccc(Cl)c1)cc(=O)n2C [tipifarnib],-0.087,-0.01,0.089
O=C(Nc1cccc(Nc2ncc(Br)c(NCCc3cnc[nH]3)n2)c1)N1CCCC1,-0.018,0.029,-0.026
CC(=O)c1cnc2ccc(-c3cc(Cl)c(O)c(Cl)c3)nc2c1N[C@H]1CC[C@H](CN(C)C)CC1,0.011,0.004,0.004
C[C@@H](N)c1ccc(C(=O)Nc2ccnc3[nH]ccc23)cc1,0.129,0.014,-0.035
Cc1cccc(-c2[nH]c(C(C)(C)C)nc2-c2ccc3nccnc3c2)n1,0.006,0,-0.039
C=CC(=O)N1CCC[C@@H](n2nc(-c3ccc(Oc4ccccc4)cc3)c3c(N)ncnc32)C1 [ibrutinib],-0.007,-0.014,0.022
CC(C)C[C@@H](C=O)NC(=O)[C@H](CC(C)C)NC(=O)[C@H](CC(C)C)NC(=O)OCc1ccccc1,0.007,0.079,0.042
CN1CC[C@H](c2c(O)cc(O)c3c(=O)cc(-c4ccccc4Cl)oc23)[C@H](O)C1 [alvocidib],-0.02,-0.034,-0.055
Cc1ccc(NC(=O)c2ccc(CN3CC[C@H](N(C)C)C3)c(C(F)(F)F)c2)cc1Nc1nccc(-c2cncnc2)n1 [bafetinib],0.003,-0.031,-0.272 (active)
FC(F)(F)c1ccc(/C=C/c2nc(COc3ccc(CCCCn4ccnn4)cc3)co2)cc1 [mubritinib],0.028,0.037,0.01
CN(CCOc1ccc(C[C@@H]2SC(=O)NC2=O)cc1)c1ccccn1 (racemic) [rosiglitazone],0.066,0.018,-0.055
C[C@@H]1COCCN1c1cc(C2(S(C)(=O)=O)CC2)nc(-c2cccc3[nH]ccc23)n1,-0.029,-0.04,-0.008
NC1(c2ccc(-c3nc4ccn5c(=O)[nH]nc5c4cc3-c3ccccc3)cc2)CCC1,-0.141,-0.097,-0.087
COc1cc2ncnc(Nc3ccc(F)c(Cl)c3)c2cc1OCCCN1CCOCC1 [gefitinib],0.135,0.125,0.042
COc1cc(C(=O)O)ccc1NC(=O)[C@@H]1N[C@@H](CC(C)(C)C)[C@](C#N)(c2ccc(Cl)cc2F)[C@H]1c1cccc(Cl)c1F [idasanutlin],-0.035,-0.051,0.01
